MCF10A rerep = induces DNA re-replication in MCF 10a normal breast cells; MCF 10A DNA re-replication, Hoechst nuclear intensity, 48 h; Potency, µM (titrated, usually from 46.1 µM), inactives show at the top dose activity, positive = re-replication, usual class: activators; 2.9% of 350,000 active; further: % of control where 0% means no effect; nearly all actives have a fitted effect of over 50% in size
KB-V1 MDR tox = kills drug-selected multidrug resistant KB-V1 cells; KB-V1 MDR cells viability, CellTiter-Glo, 72 h; Potency, µM (titrated, usually from 46.1 µM), actives largely listed as cytotoxic; 3.4% of 400,000 active; AID 1347076; further: on the % scale 0 is the no-effect control and ±100 the full control effect; nearly all actives have a fitted effect of over 60% in size
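Compound-treated KB-V1 multidrug-resistant cells, 72 h, 37 degrees C; viability by CellTiter-Glo. Fitted qHTS curves give the values.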
HT1080 IDH1KD tx = HT-1080 IDH1 knockdown cell toxicity (counter line) | 2% of 360,000 active | HT-1080 IDH1 knockdown viability, ATP luminescence, 48 h | Potency, µM (highest dose often 46.1 µM), for inactives: at the highest dose activity, negative = toxicity, hits mostly cytotoxic | AID 686971;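 further: 0% = DMSO wells and -100% = cell-free medium wells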
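CellTiter-Glo luminescence after 48 h compound exposure at 37 degrees C of IDH1-knockdown HT-1080 cells in 5% FBS RPMI. %Activity scaled between DMSO wells and cell-free media wells, with curves fitted and assigned curve classes.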
HT1080NT lethal = kills 2HG-producing HT-1080-NT fibrosarcoma cells | Potency, µM (series often up to 46.1 µM), inactives show at the top dose activity, negative = less viability, usual class: cytotoxic | AID 686970 | HT-1080-NT fibrosarcoma viability, CellTiter-Glo ATP luminescence, 48 h | 1.6% of 360,000 active;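 further: NT is the 2HG producing partner of a matched IDH1 knockdown line; 0% = DMSO-treated cells and -100% = media-only wells without cells; nearly all actives have a fitted effect of over 55% in size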
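HT-1080-NT; 750 cells/well; 5% FBS RPMI; 48 h compound, 37 degrees C; CellTiter-Glo luminescence; curve fitting and curve-class assignment.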
KB-3-1 cytotox = kills parental KB-3-1 adenocarcinoma cells; KB-3-1 viability, CellTiter-Glo ATP luminescence, 72 h; AID 1347075; 1.4% of 400,000 active; Potency, µM (titrated, usually from 46.1 µM), actives largely listed as cytotoxic; further: on the % scale 0 is the no-effect control and ±100 the full control effect; nearly all actives have a fitted effect of over 60% in size
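Cytotoxicity measured as CellTiter-Glo luminescence after 72 h at 37 C. Compound titrations were pinned onto drug-naive KB-3-1 parental adenocarcinoma cells grown in DMEM with 10% FBS, and normalized data fitted to concentration-response curves.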
SW480 rereplic = inducers of DNA re-replication in SW480 colon cancer cells | AID 624297 | SW480 DNA re-replication, Hoechst DNA content imaging, 48 h | 1.8% of 340,000 active | Potency, µM (series often up to 46.1 µM), inactives show at the top dose re-replication activation, usual class: activators; further: % of control where 0% means no effect; nearly all actives have a fitted effect of over 55% in size
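Hoechst fluorescence of nuclei (405 nm excitation, 500-530 nm emission) measured by plate-scanning imager after 48 hr compound exposure at 37 C; re-replication scored as increased number of nuclei with elevated intensity.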
Numbers without * were called inactive; [ ] = remark or other dose. Only some compounds are listed: those with a hit (about 7.9% of all), similar ones and a draw of the others. The call rests on the fitted dose curve; in most records, active means well fitted curve in the direction sought with a large enough effect; inconclusive means small, poorly fitted or top-dose-only effect, or another doubt; inactive means no such curve, though single readings can be large; an effect the other way counts as inactive or inconclusive. Potency means the concentration at half of the fitted maximal effect.

Screening Cc1ccc(CN2C(=O)C3(c4ccccc42)N(c2cccc(F)c2)C(=O)CS3(=O)=O)cc1 (stereo not given) returned KB-V1 MDR tox inconclusive and KB-3-1 cytotox inactive.
For CCc1ccc(-c2cc3c(=O)n(CC(=O)N4CCCC4)nc(C)n3n2)cc1 the results were MCF10A rerep inconclusive, KB-V1 MDR tox inactive, HT1080 IDH1KD tx 0%, HT1080NT lethal 4%, KB-3-1 cytotox inactive and SW480 rereplic 1%.
`COc1ccc(OC)c(S(=O)(=O)Nc2ccc(-c3ccc4nncn4n3)cc2)c1` gave MCF10A rerep inconclusive, KB-V1 MDR tox inactive, HT1080 IDH1KD tx 16µM*, HT1080NT lethal 23µM*, KB-3-1 cytotox 18µM* and SW480 rereplic 8%.
For O=C(C=Cc1cccc(Cl)c1)c1ccccc1 the results were MCF10A rerep 18µM*, KB-V1 MDR tox inconclusive, HT1080 IDH1KD tx inconclusive, HT1080NT lethal inconclusive, KB-3-1 cytotox inconclusive and SW480 rereplic 15µM*.
For CCC(=O)c1ccc(/C=C/c2nc3ccccc3n2C)o1 the results were MCF10A rerep 8.2µM*, KB-V1 MDR tox inactive, HT1080 IDH1KD tx -6%, HT1080NT lethal -22%, KB-3-1 cytotox inactive and SW480 rereplic 18µM*.
CC(=Nc1ccccc1)C1=C(O)C(Cc2cccc(F)c2)NC1=O (stereo not given) was read as KB-V1 MDR tox 1.2µM*, HT1080 IDH1KD tx inconclusive, HT1080NT lethal 0.026µM* and KB-3-1 cytotox inconclusive.
Screening COc1ccc(NC(=S)NCCC2=CCCCC2)cc1OC returned MCF10A rerep 0%, KB-V1 MDR tox inactive, HT1080 IDH1KD tx 8%, HT1080NT lethal 9%, KB-3-1 cytotox inactive and SW480 rereplic 4%.
For N=c1c(C(=O)NCCN2CCOCC2)cc2c(=O)n3ccccc3nc2n1CCc1ccccc1 the results were MCF10A rerep inconclusive, KB-V1 MDR tox inactive, HT1080 IDH1KD tx 12%, HT1080NT lethal 21%, KB-3-1 cytotox inactive and SW480 rereplic 10µM*.
For CC1(C)CC(=O)C2=C(C1)N(c1ccc(F)cc1)C(N)=C(C#N)C2c1cccs1 (stereo not given) the results were MCF10A rerep 18µM*, KB-V1 MDR tox inconclusive, HT1080 IDH1KD tx -1%, HT1080NT lethal -2%, KB-3-1 cytotox inactive and SW480 rereplic inconclusive.
Screening Oc1ccc(C[C@H]2CNC(=S)N2CC2CCCN2C[C@H](Cc2ccc(O)cc2)N2C[C@H](Cc3ccccc3)N(CCc3ccccc3)C2=S)cc1 (stereo not given in full) returned MCF10A rerep 19%, KB-V1 MDR tox inactive, HT1080 IDH1KD tx -3%, HT1080NT lethal -6%, KB-3-1 cytotox 23µM* and SW480 rereplic inconclusive.
Screening COC(=O)[C@@]12C[C@@H](CC(=O)NCc3cccc4ccccc34)C(=O)N(Cc3ccc4c(c3)OCO4)C1=CCC(C)(C)C2 returned KB-V1 MDR tox 23µM*, HT1080 IDH1KD tx inconclusive, HT1080NT lethal inconclusive and KB-3-1 cytotox inconclusive.
Screening COc1cccc(/C=N/Nc2ccc([N+](=O)[O-])cn2)c1O returned MCF10A rerep inconclusive, KB-V1 MDR tox inactive, HT1080 IDH1KD tx 1.2µM*, HT1080NT lethal 0.65µM*, KB-3-1 cytotox 5.2µM* and SW480 rereplic 1.2µM*.
Clc1ccc(/C=C\c2nccc3c2[nH]c2ccccc23)cc1 was read as MCF10A rerep 2.6µM*, KB-V1 MDR tox inconclusive, HT1080 IDH1KD tx 18µM*, HT1080NT lethal 21µM*, KB-3-1 cytotox inactive and SW480 rereplic 9.2µM*.
For Cc1ccc(OCc2nnc(SCC(=O)Nc3ccccc3C(C)C)o2)cc1 the results were KB-V1 MDR tox inactive and KB-3-1 cytotox inactive.
COc1cc(NC(=O)CC(c2cccs2)N2Cc3ccccc3C2=O)cc(OC)c1OC (stereo not given) was read as KB-V1 MDR tox inactive and KB-3-1 cytotox inactive.
